Results published in the supplement of paper PMC9694430.

Key:
Test in all cases: thermal shift delta Tm vs DMSO control; higher = stronger stabilization (binding)
Conditions in all cases: 12.5 µM; protein concentration 2 µM
LOC_OS01G57100-cb003 = tested on: LOC_OS01G57100-cb003
Summary of the method: (§1)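 The melting temperature shift given here is a triplicate mean, measured against protein that received only DMSO. Melting temperatures came from Boltzmann fits of differential scanning fluorimetry data on E. coli-expressed, purified rice kinase domain constructs. Each 19.5 μl well contained 2 μM kinase, 100 mM potassium phosphate pH 7.5, 150 mM NaCl, 10% glycerol, 5 × SYPRO Orange and compound in DMSO. Plates were scanned from 25°C to 95°C at 0.05°C/s.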

LOC_OS01G60330-cb001 = tested on: LOC_OS01G60330-cb001
Summary of the method: as §1

LOC_OS01G60700-cb002 = tested on: LOC_OS01G60700-cb002
Summary of the method: as §1

LOC_OS01G63280-cb003 = tested on: LOC_OS01G63280-cb003
Summary of the method: as §1

LOC_OS01G67340-cb003 = tested on: LOC_OS01G67340-cb003
Summary of the method: as §1

LOC_OS01G70970-cb002 = tested on: LOC_OS01G70970-cb002
Summary of the method: as §1

LOC_OS02G07810-cb001 = tested on: LOC_OS02G07810-cb001
Summary of the method: as §1

LOC_OS02G08530-cb003 = tested on: LOC_OS02G08530-cb003
Summary of the method: as §1

LOC_OS02G14120-cb001 = tested on: LOC_OS02G14120-cb001
Summary of the method: as §1

LOC_OS02G17970-cb001 = tested on: LOC_OS02G17970-cb001
Summary of the method: as §1

LOC_OS02G45750-cb003 = tested on: LOC_OS02G45750-cb003
Summary of the method: as §1

LOC_OS02G54510-cb004 = tested on: LOC_OS02G54510-cb004
Summary of the method: as §1

LOC_OS03G04050-cb001 = tested on: LOC_OS03G04050-cb001
Summary of the method: as §1

LOC_OS03G12390-cb001 = tested on: LOC_OS03G12390-cb001
Summary of the method: as §1

LOC_OS03G27990-cb004 = tested on: LOC_OS03G27990-cb004
Summary of the method: as §1

LOC_OS03G50450-cb001 = tested on: LOC_OS03G50450-cb001
Summary of the method: as §1

LOC_OS03G50810-cb003 = tested on: LOC_OS03G50810-cb003
Summary of the method: as §1

LOC_OS04G35114-cb001 = tested on: LOC_OS04G35114-cb001
Summary of the method: as §1

LOC_OS04G38480-cb003 = tested on: T1, LOC_OS04G38480-cb003
T1 sequence (whole entry): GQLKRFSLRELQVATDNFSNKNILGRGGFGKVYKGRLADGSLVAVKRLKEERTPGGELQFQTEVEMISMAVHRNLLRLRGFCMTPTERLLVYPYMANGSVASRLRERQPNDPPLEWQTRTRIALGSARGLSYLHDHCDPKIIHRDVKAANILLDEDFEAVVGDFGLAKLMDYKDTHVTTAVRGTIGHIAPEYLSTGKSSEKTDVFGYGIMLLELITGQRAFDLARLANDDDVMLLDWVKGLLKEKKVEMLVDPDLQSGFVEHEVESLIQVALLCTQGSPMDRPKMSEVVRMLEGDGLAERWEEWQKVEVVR
Summary of the method: as §1

LOC_OS04G41100-cb001 = tested on: T2, LOC_OS04G41100-cb001
T2 sequence (whole entry): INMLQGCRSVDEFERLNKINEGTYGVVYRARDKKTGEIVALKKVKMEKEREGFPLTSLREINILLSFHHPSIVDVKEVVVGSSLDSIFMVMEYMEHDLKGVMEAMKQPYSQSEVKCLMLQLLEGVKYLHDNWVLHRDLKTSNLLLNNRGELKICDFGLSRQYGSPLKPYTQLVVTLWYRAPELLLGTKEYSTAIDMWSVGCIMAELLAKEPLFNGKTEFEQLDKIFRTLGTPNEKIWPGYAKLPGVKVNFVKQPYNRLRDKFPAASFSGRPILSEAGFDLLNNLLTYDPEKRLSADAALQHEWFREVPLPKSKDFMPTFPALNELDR
Summary of the method: as §1

SMILES | thermal shift delta Tm (LOC_OS01G57100-cb003) | thermal shift delta Tm (LOC_OS01G60330-cb001) | thermal shift delta Tm (LOC_OS01G60700-cb002) | thermal shift delta Tm (LOC_OS01G63280-cb003) | thermal shift delta Tm (LOC_OS01G67340-cb003) | thermal shift delta Tm (LOC_OS01G70970-cb002) | thermal shift delta Tm (LOC_OS02G07810-cb001) | thermal shift delta Tm (LOC_OS02G08530-cb003) | thermal shift delta Tm (LOC_OS02G14120-cb001) | thermal shift delta Tm (LOC_OS02G17970-cb001) | thermal shift delta Tm (LOC_OS02G45750-cb003) | thermal shift delta Tm (LOC_OS02G54510-cb004) | thermal shift delta Tm (LOC_OS03G04050-cb001) | thermal shift delta Tm (LOC_OS03G12390-cb001) | thermal shift delta Tm (LOC_OS03G27990-cb004) | thermal shift delta Tm (LOC_OS03G50450-cb001) | thermal shift delta Tm (LOC_OS03G50810-cb003) | thermal shift delta Tm (LOC_OS04G35114-cb001) | thermal shift delta Tm (LOC_OS04G38480-cb003) | thermal shift delta Tm (LOC_OS04G41100-cb001)
COc1cc2ncnc(Nc3ccc(F)c(Cl)c3)c2cc1OCCCN1CCOCC1 [Gefitinib (ZD1839)] | 0.37 °C | 0.16 °C | 1.04 °C | 0.4 °C | -0.59 °C | 0.28 °C | 0.77 °C | 0.6 °C | 4.78 °C | 0.15 °C | 1.36 °C | 0.04 °C | 0.31 °C | 1.33 °C | 0.64 °C | 0.05 °C | 1.04 °C | 4.83 °C | 1.76 °C | 0.77 °C
CCc1nc(-c2cccc(C)c2)c(-c2ccnc(NC(=O)c3ccccc3)c2)s1 | 0.93 °C | 1.03 °C | 1.53 °C | 0.61 °C | 0.22 °C | 0.22 °C | 0.98 °C | 0.24 °C | 0.43 °C | 0.22 °C | 0.74 °C | -0.41 °C | 0.27 °C | 0.6 °C | 0.28 °C | 0.06 °C | 0.03 °C | 1.27 °C | 0.74 °C | 0.61 °C
CCCCNc1ncc2c(-c3ccc(CN4CCN(C)CC4)cc3)cn([C@H]3CC[C@H](O)CC3)c2n1 | 3.5 °C | 14.9 °C | 0.56 °C | 0.95 °C | 10.1 °C | 8.18 °C | -0.25 °C | 5.26 °C | 12.2 °C | -0.42 °C | 18.4 °C | 0.6 °C | 0.12 °C | 8.3 °C | 10.8 °C | 6.64 °C | 10.5 °C | 12.3 °C | 4.63 °C | 0.42 °C
C[C@@H]1COCCN1c1cc(C2([S@](C)(=N)=O)CC2)nc(-c2cc[nH]c3nccc2-3)n1 | 0.97 °C | 0.61 °C | 0.22 °C | -0.13 °C | 0.47 °C | 0.14 °C | 0.56 °C | 0.49 °C | 0.92 °C | 0.47 °C | 0.39 °C | 0.1 °C | 0.32 °C | -0.31 °C | 0.13 °C | 0.46 °C | 0.2 °C | 2.45 °C | 0.68 °C | 0.52 °C
Cc1cc(C(=O)NOCCO)c(Nc2ccc(I)cc2F)n(C)c1=O | 1.03 °C | 0.4 °C | 0.64 °C | 0.19 °C | -0.42 °C | 0.23 °C | 0.73 °C | 0.29 °C | -0.53 °C | 0.08 °C | -0.39 °C | 0.03 °C | 0.19 °C | -0.3 °C | 0.02 °C | 1.11 °C | -0.06 °C | 0.41 °C | 0.64 °C | 0.58 °C
CCN(CC)CCNC(=O)c1c(C)[nH]c(/C=C2\C(=O)Nc3ccc(F)cc32)c1C [Sunitinib Malate] | 0.44 °C | 9.27 °C | 0.27 °C | 0.02 °C | 2.37 °C | 7 °C | -0.25 °C | 5.21 °C | 7.4 °C | -0.05 °C | 12.4 °C | 0.41 °C | 0.23 °C | 7.66 °C | 6.23 °C | 2.74 °C | 6.79 °C | 10.1 °C | 2.16 °C | 0.97 °C
COc1cc2ncnc(Nc3ccc(Oc4ccccc4)cc3C)c2cc1OC | 1.05 °C | 0.33 °C | 0.09 °C | 0.54 °C | 0.17 °C | 0.47 °C | -1.03 °C | 0.5 °C | 3.14 °C | 0.03 °C | 1.39 °C | 0.53 °C | 0.35 °C | -0.19 °C | 0.39 °C | 0.77 °C | 0.51 °C | 4.14 °C | 1.19 °C | -0.13 °C
Cc1ccc(Nc2nccc(N(C)c3ccc4c(C)n(C)nc4c3)n2)cc1S(N)(=O)=O | 0.87 °C | 4.66 °C | 1.25 °C | 0.81 °C | 0.74 °C | 0.44 °C | 1.5 °C | 1.68 °C | 3.21 °C | 0.47 °C | 3.91 °C | 1.36 °C | 0.35 °C | 1.04 °C | 0.21 °C | 0.3 °C | 1.55 °C | 4.77 °C | 1.08 °C | 3.24 °C
CN1CCN(S(=O)(=O)c2ccc(-c3cnc(N)c(C(=O)Nc4cccnc4)n3)cc2)CC1 | 1.13 °C | 1.53 °C | 1.31 °C | 0.13 °C | 0.5 °C | 1.05 °C | 0.28 °C | 1.13 °C | 2.21 °C | -0.31 °C | 3.58 °C | 0.11 °C | 0.29 °C | 1.18 °C | 0.73 °C | 0.63 °C | 0.87 °C | 2.43 °C | 1.65 °C | 0.85 °C
CCCCNc1ncc(-c2ccc(CN3CCOCC3)cn2)c(NC2CCC(O)CC2)n1 (stereo not given) | -0.33 °C | 8.95 °C | 0 °C | -0.12 °C | 1.86 °C | 5.72 °C | 0.1 °C | 1.9 °C | 5.78 °C | 0.44 °C | 13.7 °C | 0.36 °C | 0.34 °C | 2.88 °C | 1.94 °C | 1.29 °C | 5.33 °C | 7.84 °C | 3.1 °C | 0.46 °C
Nc1ncnc2c1c(-c1cnc3[nH]ccc3c1)nn2C1CCCC1 | 1.79 °C | 1.57 °C | 1.17 °C | 4.61 °C | 1.58 °C | 0.76 °C | 1.3 °C | 2.67 °C | 2.04 °C | 0.76 °C | 2.27 °C | 3.34 °C | 0.54 °C | 5.27 °C | 1.19 °C | 0.86 °C | 0.88 °C | 4.32 °C | 1.28 °C | 0.51 °C
CCOc1cn(-c2ccc(F)cc2C)nc1C(=O)Nc1ccc(Oc2ccnc3cc(OC)c(OC)cc23)c(F)c1 | 0.32 °C | 1.07 °C | 0.34 °C | 0.6 °C | 0.43 °C | 0.98 °C | 0.56 °C | 1.15 °C | 2.96 °C | 0.55 °C | 1.39 °C | 0.07 °C | 0.15 °C | 0.26 °C | 0.2 °C | 0.09 °C | 1.07 °C | 1.9 °C | 2.19 °C | 0.88 °C
